Screening results (PubChem BioAssay)
Compounds with a hit are over-represented: about 5.3% of the library has one in this group of screens.
HCV inhibitor: qHTS Assay for Inhibitors of Hepatitis C Virus (HCV) | Huh7.5.1 HCVcc-Cre infection, luciferase reporter, 44 h | Potency, µM (doses to about 41.8 µM), inactives show top-dose activity change, negative = inhibition, actives largely listed as inhibitors | hit rate 3.4% among 340,000 | AID 651820, 2012; active = well fitted inhibition curve with a large enough effect; inconclusive = small, poorly fitted or top-dose-only effect, or another doubt; inactive = no such curve, though single readings can be large or run the other way
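A cell-based infection assay in which seeded cells (1,000 per well) receive test compound after 4 h, are inoculated with HCVcc-Cre at approximately 0.5 moi, and are incubated 44 h before luminescence detection.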
LASV entry inh: qHTS for Inhibitors of binding or entry into cells for Lassa Virus. hit rate 1.2% among 300,000. Lassa virus pseudotype entry inhibition, cell reporter. Potency, µM (series often up to 37.9 µM), without a hit: at the top dose activity change, negative = inhibition, usual class: inhibitors; calls by dose curve; tested in HEK293 cells; note: nearly all actives have a fitted effect of over 50% in size
FMDV antiviral: High Throughput Screening for Foot and Mouth Disease Virus Antivirals; FMDV antiviral cell-based qHTS; Potency, µM (titrated, usually from 57.9 µM), for inactives: at the highest dose activity change, negative = inhibition, hits mostly inhibitors; hit rate 1.2% among 410,000; AID 1159524, 2015; calls by dose curve; tested in HEK293T cells; note: read-out not given here; nearly all actives have a fitted effect of over 45% in size
MARV entry inh: qHTS for inhibitors of binding or entry into cells for Marburg Virus; Marburg virus pseudotyped entry inhibition, cell reporter; Potency, µM (series often up to 37.8 µM), inactives show at the top dose activity change, negative = inhibition, hits mostly inhibitors; hit rate 1.8% among 300,000; calls by dose curve; tested in HEK293 cells
Vaccinia mCherry: qHTS for Stage-Specific Inhibitors of Vaccinia Orthopoxvirus: mCherry Reporter Primary qHTS | Vaccinia virus mCherry reporter infection, fluorescence | hit rate 0.63% among 310,000 | Potency, µM (top dose mostly 36.5 µM), for inactives: at the top dose activity change, negative = inhibition, usual class: inhibitors | AID 720579, 2013; calls by dose curve; tested in A549 cells; note: nearly all actives have a fitted effect of over 35% in size
Vaccinia Venus: qHTS for Stage-Specific Inhibitors of Vaccinia Orthopoxvirus: Venus Reporter Primary qHTS | Vaccinia virus Venus reporter expression, fluorescence | Potency, µM (highest dose often 36.5 µM), for the others: at the top dose activity change, negative = inhibition, actives largely listed as inhibitors | hit rate 0.46% among 330,000 | AID 720580, 2013; calls by dose curve; tested in A549 cells; note: nearly all actives have a fitted effect of over 30% in size
* marks the source's active call; other numbers are inactive results; [ ] = another dose, or the depositor's remark. % is set by controls: 0 for no effect and ±100 for the full control effect; potency is the fitted concentration of half-maximal effect.

Fc1cccc(Cl)c1-c1nnc2ccc3ccccc3n12 was read as HCV inhibitor 10µM* and FMDV antiviral -8%.
For Cc1ccc([C@H]2C[C@H](O)[C@@H](n3cc(-c4ccc(F)cc4)nn3)CN2CC2CCCCC2)cc1 the results were LASV entry inh 28µM*, FMDV antiviral -6%, Vaccinia mCherry inactive and Vaccinia Venus -22%.
COc1ccc(C2N=C(Nc3nc4ccccc4o3)NC3=C2C(=O)CC(C)(C)C3)cc1 (configuration not stated) was read as Vaccinia mCherry -29% and Vaccinia Venus inconclusive.
O=C(NCc1ccncc1)c1cnn(-c2nccc(-c3cccs3)n2)c1C1CC1 was read as FMDV antiviral -1%, Vaccinia mCherry -13% and Vaccinia Venus -5%.
Screening Cc1ccc(Cl)cc1N1CCN(c2ncnc3c2nc2n3CCCC2)CC1 returned LASV entry inh inconclusive, FMDV antiviral 28µM*, Vaccinia mCherry -30% and Vaccinia Venus inconclusive.
`Clc1cccc2c1Sc1ccccc1CC2N1CCNCC1` (configuration not stated) gave HCV inhibitor 10µM*, LASV entry inh 5.2µM*, FMDV antiviral -22%, MARV entry inh inconclusive, Vaccinia mCherry inconclusive and Vaccinia Venus inconclusive.
Screening N#C/C(=C\Nc1ccc2cn[nH]c2c1)c1nc(-c2ccc(Cl)cc2)cs1 returned HCV inhibitor inconclusive, LASV entry inh -2%, FMDV antiviral -24%, MARV entry inh inconclusive, Vaccinia mCherry 4% and Vaccinia Venus 5%.
Cc1ccc(/C=N/Nc2cccc(C(=O)O)c2)s1 was read as HCV inhibitor 13%, LASV entry inh 1.6µM*, FMDV antiviral 3.5µM*, MARV entry inh 1.1µM*, Vaccinia mCherry inactive and Vaccinia Venus -10%.
`CC(C)(C)c1cc(NCc2ccccn2)n2ncc(-c3ccc(Cl)cc3)c2n1` gave HCV inhibitor inconclusive and FMDV antiviral 4%.
For O=C(c1cccc(S(=O)(=O)NCc2ccccc2)c1)N1CCN(Cc2ccccc2)CC1 the results were HCV inhibitor -7%, LASV entry inh -17%, FMDV antiviral -18%, MARV entry inh 14% and Vaccinia Venus -8%.
Screening CC(C)Cc1nc2cc(NS(=O)(=O)N(C)C)cc(C(=O)N3CCc4sccc4C3)c2n1C returned FMDV antiviral 36%, Vaccinia mCherry 0% and Vaccinia Venus -7%.
`Cc1ccc(S(=O)(=O)N2CCN(c3nc(-n4ccnc4)nc4ccccc34)CC2)cc1` gave Vaccinia mCherry inactive and Vaccinia Venus -17%.
`c1cncc(-c2nc(NCc3ccco3)c3ccccc3n2)c1` gave HCV inhibitor 10µM*, LASV entry inh 14%, FMDV antiviral -19%, MARV entry inh -33%, Vaccinia mCherry inactive and Vaccinia Venus -14%.
O=S(=O)(C/C(=C/CO)S(=O)(=O)c1ccccc1)c1ccccc1 was read as HCV inhibitor 10µM*, LASV entry inh inconclusive, FMDV antiviral 7.9µM* and MARV entry inh 1.8µM*.
For COc1ccc(CNC(=O)C[C@H]2C[C@H](C(=O)N(C(C)C)C(C)C)[C@@]3(C)c4[nH]c5ccc(Cl)cc5c4CCN3C2=O)cc1OC the results were HCV inhibitor 13µM*, FMDV antiviral inconclusive, Vaccinia mCherry inconclusive and Vaccinia Venus inconclusive.
Cc1ccc(NC(=O)c2cc([N+](=O)[O-])ccc2N2CCOCC2)cc1C was read as HCV inhibitor -22%, LASV entry inh -14%[46.1 µM], FMDV antiviral 2%, MARV entry inh 7.1µM*, Vaccinia mCherry -17% and Vaccinia Venus -13%.
`CCOC(=O)[C@@H](C)c1nc2ccccc2[nH]c1=O` gave MARV entry inh 8%.
